Test results published in PubChem BioAssay (NCI).
This is part of a sample that, as a whole, favours compounds with a hit. Of some 83,000 tested, about 20% had one in any assay.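 Growth was measured after 48 h exposure to one concentration of compound in 96-well plates. Values under 10 count as active.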 Values without a mark were called inactive. Active and inactive are the calls of the source. Where a SMILES comes first, the peptide text is derived from it. Bridges are numbered along the chain shown (N, C = ends). [ ]: non-standard residue; d: D form. The star is where a group is joined. ξ: configuration not given here. ξNMePhe(4-NMe2) = CNC(Cc1ccc(N(C)C)cc1)C(=O)O; Picolinoyl(3-OH) = O=C(c1ncccc1O)*; ξPip(4-oxo) = O=C1CCNC(C(=O)O)C1; Phg = N[CH](C(=O)O)c1ccccc1; Abu = CC[CH](N)C(=O)O

What was measured:
Assay in all cases: NCI-60 one-dose screen, 48 h (100 = growth as untreated, 0 = no growth, -100 = all killed)
Conditions in all cases: 10 µM
[1] = test system: DU-145 prostate
[2] = test system: K-562 leukemia
[3] = test system: MALME-3M melanoma
[4] = test system: MDA-MB-231 breast
[5] = test system: RXF 393 renal
[6] = test system: SF-268 CNS
[7] = test system: SF-295 CNS
[8] = test system: SF-539 CNS
[9] = test system: UACC-257 melanoma
[10] = test system: M14 melanoma

Compound: Oc1ccccc1O
- growth [1]: 106%
- growth [2]: 112%
- growth [3]: 138%
- growth [4]: 63.9%
- growth [5]: 94.4%
- growth [6]: 87.2%
- growth [7]: 136%
- growth [8]: 84.1%
- growth [9]: 87.7%

Compound: CC(C)OC(C(=O)O)c1ccccc1 (stereo not drawn)
- growth [1]: 113%
- growth [2]: 124%
- growth [3]: 133%
- growth [4]: 99.3%
- growth [5]: 117%
- growth [6]: 104%
- growth [7]: 138%
- growth [8]: 102%
- growth [9]: 116%

Compound: CCCCNC1(C#N)CCN(Cc2ccccc2)CC1
- growth [1]: 135%
- growth [2]: 114%
- growth [3]: 94.7%
- growth [4]: 104%
- growth [5]: 107%
- growth [6]: 129%
- growth [7]: 97.2%
- growth [8]: 99.8%
- growth [9]: 107%

Compound: O=C(O)CSCSCC(=O)O
- growth [1]: 111%
- growth [2]: 97.8%
- growth [3]: 105%
- growth [4]: 107%
- growth [5]: 97%
- growth [6]: 110%
- growth [7]: 96.6%
- growth [8]: 98.3%

Compound: NC(C(=O)O)c1ccc([N+](=O)[O-])cc1 (stereo not drawn)
- growth [1]: 109%
- growth [2]: 113%
- growth [3]: 121%
- growth [4]: 90.2%
- growth [5]: 118%
- growth [6]: 105%
- growth [7]: 104%
- growth [8]: 89.3%
- growth [9]: 111%

Compound: CC(=O)OCC1=CC2OC(=O)C3=COC(OC4OC(CO)C(O)C(O)C4O)C1C32 (stereo not drawn)
- growth [1]: 114%
- growth [2]: 121%
- growth [3]: 96.5%
- growth [4]: 113%
- growth [5]: 36.8%
- growth [6]: 120%
- growth [7]: 112%
- growth [8]: 109%
- growth [9]: 102%

Compound: CC(=O)OCCC(C)CCC=C(C)C (stereo not drawn)
- growth [1]: 107%
- growth [2]: 98.5%
- growth [3]: 114%
- growth [4]: 98.1%
- growth [5]: 116%
- growth [6]: 97.2%
- growth [7]: 106%
- growth [8]: 99.1%
- growth [9]: 106%

Compound: O=c1[nH]nc(SC2CCCCC2)c(=O)[nH]1
- growth [1]: 114%
- growth [2]: 84.3%
- growth [3]: 95.7%
- growth [4]: 102%
- growth [5]: 129%
- growth [6]: 98.8%
- growth [7]: 118%
- growth [8]: 99%
- growth [9]: 91.2%

Compound: Cc1ccc(O)c(C(=O)c2ccccc2)c1
- growth [1]: 112%
- growth [2]: 122%
- growth [3]: 130%
- growth [4]: 90.6%
- growth [5]: 110%
- growth [6]: 101%
- growth [7]: 106%
- growth [8]: 101%
- growth [9]: 96.4%

Compound: CCC1NC(=O)C(NC(=O)c2ncccc2O)C(C)OC(=O)C(c2ccccc2)NC(=O)C2CC(=O)CCN2C(=O)C(Cc2ccc(N(C)C)cc2)N(C)C(=O)C2CCCN2C1=O (stereo not drawn) (tested in a mixture with another compound) ({Picolinoyl(3-OH)}-T[Abu]P[ξNMePhe(4-NMe2)][ξPip(4-oxo)][Phg]; ester 1-C; configuration not given here)
- growth [1]: 46.9%
- growth [2]: 38.3%
- growth [3]: 55.4%
- growth [4]: 58.6%
- growth [5]: 27.6%
- growth [6]: 79.8%
- growth [7]: 20.7%
- growth [8]: 64.2%
- growth [9]: 70.6%

Compound: CN(C)CCN(Cc1ccccc1)c1ccccc1
- growth [1]: 120%
- growth [2]: 81.7%
- growth [3]: 123%
- growth [4]: 91.7%
- growth [5]: 103%
- growth [6]: 114%
- growth [7]: 110%
- growth [8]: 121%
- growth [9]: 126%

Compound: CC(C)CCOC(=O)c1ccccc1
- growth [1]: 108%
- growth [2]: 102%
- growth [3]: 96.9%
- growth [4]: 104%
- growth [5]: 119%
- growth [6]: 102%
- growth [7]: 100%
- growth [8]: 98.8%
- growth [9]: 101%
- growth [10]: 100%

Compound: CCC(C)(C)C1CCC(O)CC1 (stereo not drawn)
- growth [1]: 107%
- growth [2]: 110%
- growth [3]: 96.4%
- growth [4]: 94.9%
- growth [5]: 109%
- growth [6]: 101%
- growth [7]: 114%
- growth [8]: 104%
- growth [9]: 99.8%

Compound: COc1cc2c(cc1O)CC[C@@H]1C2CC[C@@]2(C)C1CC[C@@H]2O (stereo partly drawn)
- growth [1]: 11%
- growth [2]: 2.79% (active)
- growth [3]: 48.1%
- growth [4]: 26.7%
- growth [5]: -4.44% (active)
- growth [6]: 50.6%
- growth [7]: 25.2%
- growth [8]: -4.91% (active)
- growth [9]: 23.3%

Compound: CCOC(=O)C(=O)C=P(c1ccccc1)(c1ccccc1)c1ccccc1
- growth [1]: 103%
- growth [2]: 107%
- growth [3]: 102%
- growth [4]: 99.2%
- growth [5]: 106%
- growth [6]: 97.9%
- growth [7]: 97.8%
- growth [8]: 103%
- growth [9]: 111%

Compound: CCOc1ccccc1/C=N/Nc1nc2ccccc2o1
- growth [1]: 110%
- growth [2]: 95.7%
- growth [3]: 97.5%
- growth [4]: 82.8%
- growth [5]: 112%
- growth [6]: 108%
- growth [7]: 108%
- growth [8]: 104%
- growth [9]: 113%

Compound: COS(=O)(=O)c1ccc(Br)cc1
- growth [1]: 102%
- growth [2]: 136%
- growth [3]: 119%
- growth [4]: 92.5%
- growth [5]: 105%
- growth [6]: 84.9%
- growth [7]: 107%
- growth [8]: 102%
- growth [9]: 93%

Compound: O=C(/C=C/C(=O)c1ccccc1)c1ccccc1
- growth [1]: 115%
- growth [2]: 41.9%
- growth [3]: 131%
- growth [4]: 110%
- growth [5]: 118%
- growth [6]: 107%
- growth [7]: 99%
- growth [8]: 114%
- growth [9]: 119%

Compound: CC1(C(N)=O)CCC(C(=O)O)C1(C)C (stereo not drawn)
- growth [1]: 113%
- growth [2]: 114%
- growth [3]: 74.9%
- growth [4]: 91.2%
- growth [5]: 104%
- growth [6]: 104%
- growth [7]: 91.2%
- growth [8]: 96.8%
- growth [9]: 99.5%

Compound: O=[N+]([O-])c1ccc(Sc2ccncn2)c([N+](=O)[O-])c1
- growth [1]: 85.4%
- growth [2]: 26.3%
- growth [3]: 86.6%
- growth [4]: 84.1%
- growth [5]: 81.7%
- growth [6]: 89%
- growth [7]: 113%
- growth [8]: 22.9%
- growth [9]: 64.7%

Compound: Nc1ncnc2[nH]ncc12
- growth [1]: 2.47% (active)
- growth [2]: 13%
- growth [3]: 21.3%
- growth [4]: 5.28% (active)
- growth [5]: 14.9%
- growth [6]: 29.9%
- growth [7]: 21%
- growth [8]: 35.6%
- growth [9]: 16.3%

Compound: CO[C@H]1C[C@@H]2CC[C@@H](C)[C@@](O)(O2)C(=O)C(=O)N2CCCC[C@H]2C(=O)O[C@H]([C@H](C)C[C@@H]2CC[C@@H](O)[C@H](OC)C2)CC(=O)[C@H](C)C=C(C)[C@@H](O)[C@@H](OC)C(=O)[C@H](C)C[C@H](C)/C=C/C=C/C=C1C
- growth [1]: 32.4%
- growth [2]: 51.5%
- growth [3]: 35.9%
- growth [4]: 75.9%
- growth [5]: 14.1%
- growth [6]: 56.2%
- growth [7]: 23%
- growth [8]: 30.4%
- growth [9]: 37.3%

Compound: O=C1c2ccccc2C(=O)c2c1ccc(C(=O)O)c2[N+](=O)[O-]
- growth [1]: 107%
- growth [2]: 77.3%
- growth [3]: 98.1%
- growth [4]: 79%
- growth [5]: 128%
- growth [6]: 111%
- growth [7]: 105%
- growth [8]: 96%
- growth [9]: 105%

Compound: CCCC1(c2ccccc2)NC(=O)NC1=O (stereo not drawn)
- growth [1]: 108%
- growth [2]: 135%
- growth [3]: 121%
- growth [4]: 95.2%
- growth [5]: 109%
- growth [6]: 98.3%
- growth [7]: 122%
- growth [8]: 100%
- growth [9]: 108%

Compound: CC(=O)OC(OC(C)=O)C1CCCO1 (stereo not drawn)
- growth [1]: 112%
- growth [2]: 135%
- growth [3]: 112%
- growth [4]: 91.8%
- growth [5]: 115%
- growth [6]: 97.8%
- growth [7]: 112%
- growth [8]: 100%
- growth [9]: 98%

Compound: COC(=O)Nc1cccc(Cl)c1OC
- growth [1]: 114%
- growth [2]: 113%
- growth [3]: 106%
- growth [4]: 124%
- growth [5]: 90%
- growth [6]: 107%
- growth [7]: 81.8%
- growth [8]: 98.2%
- growth [9]: 103%

Compound: CCCCCCCCOC(=O)c1ccccn1
- growth [1]: 102%
- growth [2]: 115%
- growth [3]: 117%
- growth [4]: 95.2%
- growth [5]: 116%
- growth [6]: 97.6%
- growth [7]: 133%
- growth [8]: 96.9%
- growth [9]: 107%

Compound: Nc1nc(OCc2ccccc2)c2[nH]cnc2n1
- growth [1]: 99.2%
- growth [2]: 80.4%
- growth [3]: 98.3%
- growth [4]: 97.9%
- growth [5]: 98.8%
- growth [6]: 109%
- growth [7]: 96.8%
- growth [8]: 89.7%
- growth [9]: 97.8%

Compound: CC1OC(Oc2c(-c3ccc(O)c(O)c3)oc3cc(O)cc(O)c3c2=O)C(O)C(O)C1O (stereo not drawn)
- growth [1]: 109%
- growth [2]: 103%
- growth [3]: 110%
- growth [4]: 107%
- growth [5]: 110%
- growth [6]: 104%
- growth [7]: 105%
- growth [8]: 110%
- growth [9]: 104%

Compound: Cc1cc2nc(CO)[nH]c2cc1C
- growth [1]: 104%
- growth [2]: 111%
- growth [3]: 144%
- growth [4]: 109%
- growth [5]: 89.8%
- growth [6]: 88.7%
- growth [7]: 121%
- growth [8]: 107%
- growth [9]: 92%

Compound: CN(C)c1ccc(S(=O)(=O)O)cc1
- growth [1]: 110%
- growth [2]: 104%
- growth [3]: 103%
- growth [4]: 105%
- growth [5]: 103%
- growth [6]: 91.9%
- growth [7]: 107%
- growth [8]: 91.2%
- growth [9]: 107%

Compound: CC(=O)c1ccc(C)c(N)c1
- growth [1]: 110%
- growth [2]: 102%
- growth [3]: 107%
- growth [4]: 115%
- growth [5]: 111%
- growth [6]: 100%
- growth [7]: 101%
- growth [8]: 101%
- growth [9]: 102%
